Screens as filed in PubChem BioAssay.
TDP1 cell noCPT: qHTS for Inhibitors of human tyrosyl-DNA phosphodiesterase 1 (TDP1): qHTS in cells in absence of CPT | DT40 Tdp1-/- hTDP1 cells, no CPT, ATP luminescence, 48 h | Potency, µM (series often up to 46.2 µM), usual class: inhibitors | 15% of 420,000 active | AID 686978, 2013; note: nearly all actives have a fitted effect of over 55% in size
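Compound effects on proliferation are scored in DT40 Tdp1-/-;hTDP1 cells in the absence of CPT. ATP levels (CellTiter-Glo luminescence) are recorded after a ≥48 hr, 37 °C incubation.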
IL1B secr inh: inhibitors of inflammasome signaling (IL-1 beta secretion); THP-1 LPS/ATP IL-1B secretion, AlphaLISA, 16 h; stronger effect = lower value; activity change, % at 57.5 µM; 4.7% of 360,000 active; AID 743279; in the data active = activity change below about -50%; inconclusive = mostly about -30% to -49%
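Secreted IL-1B measured by AlphaLISA bead assay after 16 h compound exposure of THP-1 cells; compounds (final up to 57.5 uM) added 1 h before LPS (250 ng/mL) and ATP (1.25 mM) stimulation; lower signal means less secretion.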
TDP1 block: inhibitors of human tyrosyl-DNA phosphodiesterase TDP1; Q9NUW8; recombinant TDP1, AlphaScreen DNA substrate cleavage; Potency, µM (doses to about 130 µM), usual class: inhibitors; 0.28% of 350,000 active; AID 485290; note: nearly all actives have a fitted effect of over 40% in size
Target sequence (Q9NUW8 whole entry, looked up): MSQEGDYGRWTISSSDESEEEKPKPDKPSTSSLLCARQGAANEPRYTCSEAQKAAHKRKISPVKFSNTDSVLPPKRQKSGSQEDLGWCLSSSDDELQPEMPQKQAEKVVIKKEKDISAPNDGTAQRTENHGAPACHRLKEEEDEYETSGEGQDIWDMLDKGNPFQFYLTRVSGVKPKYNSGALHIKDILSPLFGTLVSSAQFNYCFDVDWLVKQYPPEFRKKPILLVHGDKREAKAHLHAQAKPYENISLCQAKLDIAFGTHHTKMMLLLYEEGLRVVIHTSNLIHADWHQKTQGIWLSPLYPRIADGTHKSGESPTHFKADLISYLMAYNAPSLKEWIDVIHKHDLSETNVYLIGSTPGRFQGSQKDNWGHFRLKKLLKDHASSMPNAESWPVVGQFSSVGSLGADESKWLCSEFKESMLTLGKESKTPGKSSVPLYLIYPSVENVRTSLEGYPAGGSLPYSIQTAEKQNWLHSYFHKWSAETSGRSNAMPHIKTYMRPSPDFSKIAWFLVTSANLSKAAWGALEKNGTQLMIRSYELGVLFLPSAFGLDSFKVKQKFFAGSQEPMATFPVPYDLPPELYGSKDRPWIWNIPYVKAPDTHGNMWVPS
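Recombinant human Tdp1 (E. coli-expressed, 1 nM final) preincubated with compounds 15 min at room temperature, then 5'-biotin/3'-phosphotyrosine-FITC DNA substrate (15 nM final) added for 5 min. AlphaScreen beads (10 ug/ml final) added 10 min; cleavage lowers signal.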
HepG2 viability: HepG2 cytotoxicity, counter-screen for TGF-b inhibitors; HepG2 CAGA-GFP viability, ATP luminescence, 18 h; Potency, µM (doses to about 46.1 µM), most hits filed as cytotoxic; 0.76% of 410,000 active; AID 588856
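CellTiter-Glo luminescence gave cytotoxicity after 18 hours at 37 degrees C. The cells were HepG2 CAGA-GFP in 1% FBS DMEM, stimulated with 500 pg/mL TGF-beta after compound addition. %Activity was normalised to no-cell wells (complete cell-killing) and DMSO (no toxicity), and curves were fitted and classified.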
TGFb SMAD3 inh: blocks TGF-b signaling; HepG2 CAGA-GFP TGF-b/SMAD3 reporter, GFP fluorescence, 18 h; TGF-beta stimulated, 500 pg/mL final; Potency, µM (titrated, usually from 46.1 µM), most hits filed as inhibitors; 1.2% of 410,000 active; note: nearly all actives have a fitted effect of over 65% in size
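GFP signal (ex488/em500-530) from TGF-beta-stimulated HEPG2 CAGA-GFP cells, 500 pg/mL final, 18 h at 37 degrees C in DMEM plus 1% FBS, normalized to unstimulated and DMSO-stimulated controls.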
DT40 TDP1 CPT: growth inhibition of DT40 Tdp1-/-;hTDP1 cells with camptothecin (screen for TDP1 inhibitors). AID 686979. 12% of 420,000 active. Potency, µM (titrated, usually from 46.2 µM), most hits filed as inhibitors. chicken DT40 Tdp1-/-;hTDP1 cells + 20 nM CPT, ATP luminescence, 48 h; note: nearly all actives have a fitted effect of over 55% in size
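Chicken DT40 Tdp1-/- cells stably complemented with human TDP1 were seeded at 400 cells/well in medium containing 20 nM camptothecin, exposed to pin-transferred compounds, and grown at 37 °C for at least 48 hr. Viability was read as ATP luminescence.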
Hits are given with their value; 0 = inactive; ? = inconclusive; - = no result given; [ ] = another dose, or the depositor's remark. Most compounds without a hit are left out; they make up all but 18% or so of the library. Unless noted, calls come from the whole dose curve; as a rule, active = well fitted curve in the direction sought with a large enough effect; inconclusive = small, poorly fitted or top-dose-only effect, or another doubt; inactive = no such curve, though single readings can be large; an effect the other way counts as inactive or inconclusive.

SMILES	TDP1 cell noCPT	IL1B secr inh	TDP1 block	HepG2 viability	TGFb SMAD3 inh	DT40 TDP1 CPT
CS(=O)(=O)Nc1ccc(C2=NN(S(C)(=O)=O)C(c3ccc4nccnc4c3)C2)cc1 (configuration not stated)	0	0	0	0	0	0
Cc1ccc(Nc2nc(N3CCN(C)CC3)nc(N)c2[N+](=O)[O-])cc1C	-	-	0	-	-	-
CC(C)Oc1ccc(CN2CCC2(C)C(=O)Nc2ccc3c(c2)OCO3)cc1 (configuration not stated)	?	0	-	0	0	16µM
CC(C)NS(=O)(=O)c1ccc(NC(=S)NC(=O)c2ccc(-c3ccccc3)cc2)cc1	14µM	0	0	0	0	11µM
CCOC(=O)c1cnc2cc(F)c(F)cc2c1Nc1ccccc1O	-	-	0	0	0	-
CCC(C)(C)C(=O)Nc1ccc(OC)cc1[N+](=O)[O-]	0	0	0	0	0	0
O=C(c1ccc(Cl)cc1)C1CCN(Cc2ccccc2)CC1	?	0	-	0	0	?
CC(C)OCCCNC(=O)c1ccc2c(=O)n(Cc3ccc4c(c3)OCO4)c(=S)[nH]c2c1	0	0	0	0	0	0
COc1cccc(NC(=O)Cc2ccc(NC(=O)N3CCCCc4ccccc43)cc2)c1	?	-	0	0	?	?
O=C(C1=C[C@@H](c2coc3ccccc3c2=O)C[C@@H](OCc2ccc(CO)cc2)O1)N1CCCCCCC1	?	0	0	0	?	11.6µM
CC(C)C[C@H](NC(=O)[C@@H]1CCCN1C(=O)[C@H](CO)NC(=O)[C@H](Cc1ccccc1)NC(=O)CNC(=O)[C@@H]1CCCN1C(=O)[C@@H]1CCCN1C(=O)[C@@H](N)CCCN=C(N)N)C(=O)O	-	-	0	-	-	-
O=C(CSC1=Nc2ccccc2C2=NC(Cc3ccccc3)C(=O)N12)Nc1cccc(Cl)c1 (configuration not stated)	26µM	-	0	0	?	16µM
c1nc2nc3c(c(N4CCOCC4)n2n1)CCCC3	0	0	0	0	0	0
CCOC(=O)Cc1csc(NC(=O)/C=C\c2ccccc2)n1	?	0	0	0	0	?
COC(=O)[C@H](Cc1ccccc1)NC(=O)O[C@@H]1Cc2cc(OC)ccc2O[C@H]1c1cccc(OC)c1	-	-	0	-	-	-
Cc1ccc(/C=N/Nc2nnc(Cl)c3ccccc23)cc1	20.6µM	-62.0	0	0	0	23.1µM
C/C(=N\NC(=O)c1ccoc1C)c1ccc(Cl)s1	0	?	0	0	0	0
CCc1ccc(S(=O)(=O)c2nnn3c2nc(NCCNC(C)=O)c2cc(Cl)ccc23)cc1	?	-	0	0	0	?
O=C(C[n+]1cccc2ccccc21)c1ccc([N+](=O)[O-])cc1	?	0	0	0	0	21µM
Cc1ccsc1CN(C)CC(=O)N(C)CC(=O)Nc1c(Cl)cccc1Cl	0	0	-	0	0	0
CCc1ccc(NC(=O)C(=O)NCCc2csc(-c3ccc(C(F)(F)F)cc3)n2)cc1	?	-	0	0	?	0
O=C(CCN1C(=O)/C(=C/c2ccccc2Cl)SC1=S)NCCCN1CCOCC1	?	0	0	0	0	?
O=C(C[C@H]1C[C@H]2c3cc(NS(=O)(=O)c4ccc(F)cc4)ccc3O[C@H]2[C@H](CO)O1)NCc1ccncc1	0	0	-	0	0	0
CNS(=O)(=O)c1cc(-c2nn3c(C)nnc3c3ccccc23)ccc1C	?	-	0	0	0	?
COc1ccccc1N1CCN(CCCNC(=O)c2nnc(Cc3ccc(F)cc3Cl)o2)CC1	?	-	0[12.3 µM]	0	?	?
SMILES	TDP1 cell noCPT	IL1B secr inh	TDP1 block	HepG2 viability	TGFb SMAD3 inh	DT40 TDP1 CPT
Cc1ccc2nc(-c3ccc(NC(=O)COC(=O)c4ccco4)cc3)sc2c1	?	-51	0	0	0	0
COc1ccc(C(=O)/C=C/c2ccccc2C(F)(F)F)cc1	23µM	-73	0	0	?	29µM
COc1ccc(C(=O)c2c(NC(C)=O)sc3c2CCN(C(=O)OC(C)(C)C)C3)cc1	?	-	0	0	0	0
COc1ccc(Nc2nc(N)c(C(=O)c3ccc(OC)cc3)s2)cc1	1.64µM	-74.3	-	0	12.6µM	1.64µM
CCc1cc(-c2nnn(CCC3COCCO3)c2C(C)(C)O)ccc1-c1cn(CCc2c[nH]c3ccccc23)nn1 (configuration not stated)	12µM	0	-	0	0	21µM
O=C(NC1CC(=O)N(c2cccc(F)c2)C1)C(c1ccccc1)c1ccccc1 (configuration not stated)	?	-	0	0	0	?
CCOC(=O)C1CCCN(C(=O)c2ccc3ncsc3c2)C1 (configuration not stated)	0	0	0	0	0	0
COc1c(N2CCN(C(=S)NCc3ccccc3)C(C)C2)c(F)cc2c(=O)c(C(=O)O)cn(C3CC3)c12 (configuration not stated)	23.1µM	0	?	0	?	?
CCNC(=S)N(CCc1c(C)[nH]c2ccc(F)cc12)Cc1cccnc1	25.9µM	0	-	0	0	?
CCCOc1ccccc1C(=O)Nc1ccc(S(=O)(=O)N2CCN(C)CC2)cc1	16µM	0	0	0	0	18µM
COC(=O)[C@@H](NCc1cccc(CN[C@H](C(=O)OC)C(C)C)c1)C(C)C	0	0	-	0	0	0
CCC1(C2CCN(Cc3cccc(Cl)c3)CC2)NC(=O)N(CC2COc3ccccc3O2)C1=O (configuration not stated)	?	-	-	-	-	0[9.04 µM]
C=C1CCN([C@@H](C)C(=O)NCc2cc(OC)c(OC)c(OC)c2)S(=O)(=O)c2ccccc21	?	0	-	0	0	?
O=C(C[C@@H]1C/C=C\CCC(=O)OC[C@@H]2CCCN2C1=O)N[C@H](CO)Cc1ccccc1	0	0	0	0	0	0
O=C(CSc1nc2ccccc2o1)Nc1ccc(Cl)cc1	0	0	0	0	0	0
O=C(O)CCC(=O)Nc1cccc(-c2csc(-c3ccccc3)n2)c1	?	0	0	0	0	0
CCOc1ccccc1N(C(=O)Cn1nnnc1-c1ccc(C)o1)C(CC)C(=O)NC(C)(C)C (configuration not stated)	?	0	0	0	0	?
C[C@@H]1CCCCO[C@H](CN(C)Cc2ccc(C(F)(F)F)cc2)[C@@H](C)CN([C@H](C)CO)C(=O)c2cc(NS(=O)(=O)c3cn(C)cn3)ccc2O1	?	0	-	0	0	0
COc1ccc(C2=Nn3c(nnc3-c3ccccc3OC)SC2)cc1OC	0.0058µM	0	0	0	0	0.0052µM
CC(CC(=O)Nc1ccc2c(c1)c(=O)n(C)n2Cc1ccc(F)cc1)c1ccccc1 (configuration not stated)	21µM	0	-	0	0	21µM
